# Data from PubChem BioAssay (EPA / NIEHS).
# Results filed as inconclusive are left out. The source made the active and inactive calls. How the source made its calls: active means hit-call score of the fitted dose curve at least 0.9, where 1 is the maximum; inconclusive means response in the unintended direction; inactive means score below 0.9.
# Legend:
# [1] = biological target: human Adenosine A2a Receptor (AdoRA2a), ADORA2A (gene 135) (UniProt P29274); assay: NVS_GPCR_hAdoRA2a: NovaScreen (NVS) G Protein-Coupled Receptor Assay for human Adenosine A2a Receptor (AdoRA2a) (AID 2283256)
# Procedure, shortened: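 HEK293-derived receptor preparation, radioligand displacement, 1.5 h, filtration + scintillation read. Loss of bound signal scored vs DMSO. Single-point 25 uM in duplicate first, then concentration-response for actives.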
# [2] = biological target: human Adrenergic, Alpha 2c Receptor (Adra2C), ADRA2C (gene 152) (UniProt P18825); assay: NVS_GPCR_hAdra2C: NovaScreen (NVS) G Protein-Coupled Receptor Assay for human Adrenergic, Alpha 2c Receptor (Adra2C) (AID 2283259)
# Procedure, shortened: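 Screened first in duplicate at 25 uM, with actives then run as concentration series. Membranes from Sf9 cells were exposed for 1 h, and displacement of radioligand was counted after filtration, using DMSO as baseline.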
# [3] = biological target: human Serotonin, 5-Hydroxytryptamine Receptor 7 (5HT7), HTR7 (gene 3363) (UniProt P34969); assay: NVS_GPCR_h5HT7: NovaScreen (NVS) G Protein-Coupled Receptor Assay for human Serotonin, 5-Hydroxytryptamine Receptor 7 (5HT7) (AID 2283255);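 further: hits reduce specific radioligand binding relative to DMSO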
# Procedure, shortened: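 Filter-bound radioactivity counted after 1 h, with loss of specific radioligand binding fitted against DMSO. Membrane protein came from CHO cells expressing human 5HT7. Chemicals were tested first at 25 uM in duplicate, then in concentration series if active.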
# [4] = biological target: human Adrenergic, Beta 1 Receptor (Adrb1), ADRB1 (gene 153) (UniProt P08588); assay: NVS_GPCR_hAdrb1: NovaScreen (NVS) G Protein-Coupled Receptor Assay for human Adrenergic, Beta 1 Receptor (Adrb1) (AID 2283258)
# Procedure, shortened: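 Membranes/protein extracted from human neuroepithelioma cells, radioligand competition binding read by filtration and scintillation 2 h post-dose. Single 25 uM duplicate screen, then concentration-response follow-up; DMSO as negative control.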
# [5] = biological target: Beta-2 adrenergic receptor (Homo sapiens) (UniProt P07550); assay: NVS_GPCR_hAdrb2: NovaScreen (NVS) G Protein-Coupled Receptor Assay for human Adrenergic, Beta 2 Receptor (Adrb2) (AID 2283261)
# Method: (§1) NVS_GPCR_hAdrb2 is a biochemical, single-readout assay that uses extracted gene-proteins from CHO in a cell-free assay. Measurements were taken 1 hour after chemical dosing in a 96-well plate.NVS_GPCR_hAdrb2 is one of one assay component(s) measured or calculated from the NVS_GPCR_hAdrb2 assay. It is designed to make measurements of radioligand binding, a form of binding reporter, as detected with scintillation counting signals by Filter-based radiodetection technology.Data from the assay component NVS_GPCR_hAdrb2 was analyzed into 1 assay endpoint. This assay endpoint, NVS_GPCR_hAdrb2, was analyzed in the positive analysis fitting direction relative to DMSO as the negative control and baseline of activity. Using a type of binding reporter, loss-of-signal activity can be used to understand changes in the binding as they relate to the gene ADRB2. Furthermore, this assay endpoint can be referred to as a primary readout, because the performed assay has only produced 1 assay endpoint. To generalize the intended target to other relatable targets, this assay endpoint is annotated to the gpcr intended target family, where the subfamily is rhodopsin-like receptor.
# Binding assays used specific radioligands (tritiated, iodinated) with non-radioactive competitive displacement ligands in agonist or antagonist protocols (as indicated) and various reference compounds and inhibitors to titrate specific binding to receptors and transporters. Most enzyme assays (CYPs, kinases, phosphatases, proteases, HDACs) used recombinant protein and specific substrates (fluorescence mostly, some colorimetric and radioactive) and inhibitors, followed by a biochemical separation of substrate and product. All assays for the biochemical HTS were initially run in duplicate at a single concentration (10 uM for CYP450 assays and 25 uM for all others). […] Each assay was run with positive and negative controls, and concurrent controls on every plate. […]
# [6] = biological target: human Adrenergic, Beta 3 Receptor (Adrb3), ADRB3 (gene 155) (UniProt P13945); assay: NVS_GPCR_hAdrb3: NovaScreen (NVS) G Protein-Coupled Receptor Assay for human Adrenergic, Beta 3 Receptor (Adrb3) (AID 2283262)
# Procedure, shortened: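 A cell-free filter binding assay read by scintillation counting, with displacement of a specific radioligand measured after 1 hour. The receptor source was SK-N-MC extracts (cells pretreated with isoproterenol and 8-bromo-cAMP). Compounds were first tested at 25 uM in duplicate and then in concentration series.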
# [7] = biological target: human Dopamine Receptor D4.4 (DRD4.4), DRD4 (gene 1815) (UniProt P21917); assay: NVS_GPCR_hDRD4.4: NovaScreen (NVS) G Protein-Coupled Receptor Assay for human Dopamine Receptor D4.4 (DRD4.4) (AID 2283264)
# Method: as §1, with “NVS_GPCR_hDRD4.4” for “NVS_GPCR_hAdrb2”, “plate.NVS_GPCR_hDRD4.4” for “plate.NVS_GPCR_hAdrb2”, “NVS_GPCR_hDRD4.4,” for “NVS_GPCR_hAdrb2,”, “DRD4.” for “ADRB2.”
# Binding assays used specific radioligands (tritiated, iodinated) with non-radioactive competitive displacement ligands in agonist or antagonist protocols (as indicated) and various reference compounds and inhibitors to titrate specific binding to receptors and transporters. Most enzyme assays (CYPs, kinases, phosphatases, proteases, HDACs) used recombinant protein and specific substrates (fluorescence mostly, some colorimetric and radioactive) and inhibitors, followed by a biochemical separation of substrate and product. All assays for the biochemical HTS were initially run in duplicate at a single concentration (10 uM for CYP450 assays and 25 uM for all others). […] Each assay was run with positive and negative controls, and concurrent controls on every plate. The follow-up (secondary) screen tested active chemical-pairs in concentration series, as well as a few additional assays not tested in the primary screen, some selected negative inactives, and several cases re-run in the concentration series for confirmatory purposes.
# [8] = biological target: human Endothelin Receptor Type A (ETA), EDNRA (gene 1909) (UniProt P25101); assay: NVS_GPCR_hETA: NovaScreen (NVS) G Protein-Coupled Receptor Assay for human Endothelin Receptor Type A (ETA) (AID 2283265)
# Procedure, shortened: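 Binding of radioligand to membrane protein extracted from SH-SY5Y cells was read by filtration and scintillation after 3 h. Compounds were screened at 25 uM in duplicate, with hits followed up in singleton concentration series to 50 uM.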
# [9] = biological target: human Dopamine Receptor D2 (DRD2), DRD2 (gene 1813) (UniProt P14416); assay: NVS_GPCR_hDRD2s: NovaScreen (NVS) G Protein-Coupled Receptor Assay for human Dopamine Receptor D2 (DRD2) (AID 2283266)
# Procedure, shortened: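 Test compound (25 uM, duplicate in the primary screen; concentration series at follow-up) competed with radioligand for human DRD2 in CHO-derived membrane protein. Filter-based scintillation counting was done 1.5 hours after dosing, with loss of signal analysed against DMSO.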
# [10] = biological target: Type-1 angiotensin II receptor (Homo sapiens) (UniProt P30556); assay: NVS_GPCR_hAT1: NovaScreen (NVS) G Protein-Coupled Receptor Assay for human Angiotensin II receptor type 1 (AT1) (AID 2283263)
# Method: NVS_GPCR_hAT1 is a biochemical, single-readout assay that uses extracted gene-proteins from KAN-TS in a tissue-based cell-free assay. Measurements were taken 3 hours after chemical dosing in a 48-well plate.NVS_GPCR_hAT1 is one of one assay component(s) measured or calculated from the NVS_GPCR_hAT1 assay. It is designed to make measurements of radioligand binding, a form of binding reporter, as detected with scintillation counting signals by Filter-based radiodetection technology.Data from the assay component NVS_GPCR_hAT1 was analyzed into 1 assay endpoint. This assay endpoint, NVS_GPCR_hAT1, was analyzed in the positive analysis fitting direction relative to DMSO as the negative control and baseline of activity. […] Furthermore, this assay endpoint can be referred to as a primary readout, because the performed assay has only produced 1 assay endpoint. […]
# Binding assays used specific radioligands (tritiated, iodinated) with non-radioactive competitive displacement ligands in agonist or antagonist protocols (as indicated) and various reference compounds and inhibitors to titrate specific binding to receptors and transporters. Most enzyme assays (CYPs, kinases, phosphatases, proteases, HDACs) used recombinant protein and specific substrates (fluorescence mostly, some colorimetric and radioactive) and inhibitors, followed by a biochemical separation of substrate and product. […]
# Chain of human Adenosine A2a Receptor (AdoRA2a), ADORA2A (gene 135) (P29274 whole entry, looked up): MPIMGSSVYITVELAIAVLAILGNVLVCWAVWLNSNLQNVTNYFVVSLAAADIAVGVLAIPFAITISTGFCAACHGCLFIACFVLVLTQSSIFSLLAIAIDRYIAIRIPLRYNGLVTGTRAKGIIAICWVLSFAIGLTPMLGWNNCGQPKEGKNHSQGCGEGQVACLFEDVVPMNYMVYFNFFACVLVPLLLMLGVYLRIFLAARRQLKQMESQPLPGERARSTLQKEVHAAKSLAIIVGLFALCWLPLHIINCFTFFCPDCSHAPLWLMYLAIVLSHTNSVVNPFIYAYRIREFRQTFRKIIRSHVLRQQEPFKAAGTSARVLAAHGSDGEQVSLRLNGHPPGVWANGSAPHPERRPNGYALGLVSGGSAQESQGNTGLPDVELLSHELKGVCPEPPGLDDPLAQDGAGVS
# Chain of human Dopamine Receptor D4.4 (DRD4.4), DRD4 (gene 1815) (P21917 whole entry, looked up): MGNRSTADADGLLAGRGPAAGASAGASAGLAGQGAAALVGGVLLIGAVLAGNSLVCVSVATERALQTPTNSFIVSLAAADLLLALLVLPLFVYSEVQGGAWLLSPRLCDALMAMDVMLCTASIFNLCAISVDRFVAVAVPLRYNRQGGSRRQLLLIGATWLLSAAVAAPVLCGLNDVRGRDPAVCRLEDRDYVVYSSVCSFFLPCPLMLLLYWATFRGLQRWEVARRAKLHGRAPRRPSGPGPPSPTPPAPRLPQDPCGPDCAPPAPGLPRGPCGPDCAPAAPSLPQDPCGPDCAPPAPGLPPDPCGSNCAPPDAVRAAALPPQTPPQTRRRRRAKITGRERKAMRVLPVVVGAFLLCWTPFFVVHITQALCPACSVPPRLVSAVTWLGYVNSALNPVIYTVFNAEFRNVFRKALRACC
# Chain of human Adrenergic, Beta 3 Receptor (Adrb3), ADRB3 (gene 155) (P13945 whole entry, looked up): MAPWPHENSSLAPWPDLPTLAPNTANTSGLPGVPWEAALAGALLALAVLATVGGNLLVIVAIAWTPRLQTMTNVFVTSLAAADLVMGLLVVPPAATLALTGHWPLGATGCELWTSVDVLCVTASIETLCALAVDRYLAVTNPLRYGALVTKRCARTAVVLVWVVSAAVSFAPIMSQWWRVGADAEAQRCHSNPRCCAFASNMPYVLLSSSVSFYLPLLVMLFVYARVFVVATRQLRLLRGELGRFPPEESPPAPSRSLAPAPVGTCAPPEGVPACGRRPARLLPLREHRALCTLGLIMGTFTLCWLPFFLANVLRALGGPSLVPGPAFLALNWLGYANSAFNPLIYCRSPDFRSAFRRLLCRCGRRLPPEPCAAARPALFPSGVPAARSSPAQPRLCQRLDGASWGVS
# Chain of Beta-2 adrenergic receptor (Homo sapiens) (P07550 whole entry, looked up): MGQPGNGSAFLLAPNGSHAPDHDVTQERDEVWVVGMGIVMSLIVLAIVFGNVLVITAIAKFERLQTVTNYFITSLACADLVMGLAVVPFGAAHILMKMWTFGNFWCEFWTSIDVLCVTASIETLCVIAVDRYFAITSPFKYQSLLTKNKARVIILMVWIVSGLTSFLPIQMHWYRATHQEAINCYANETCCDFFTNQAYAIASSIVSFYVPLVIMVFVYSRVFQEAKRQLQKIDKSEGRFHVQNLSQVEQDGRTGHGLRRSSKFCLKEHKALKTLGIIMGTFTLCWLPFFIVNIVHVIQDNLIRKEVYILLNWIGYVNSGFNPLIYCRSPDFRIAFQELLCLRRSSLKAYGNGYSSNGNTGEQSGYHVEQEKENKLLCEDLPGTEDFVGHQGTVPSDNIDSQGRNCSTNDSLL
# Chain of human Serotonin, 5-Hydroxytryptamine Receptor 7 (5HT7), HTR7 (gene 3363) (P34969 whole entry, looked up): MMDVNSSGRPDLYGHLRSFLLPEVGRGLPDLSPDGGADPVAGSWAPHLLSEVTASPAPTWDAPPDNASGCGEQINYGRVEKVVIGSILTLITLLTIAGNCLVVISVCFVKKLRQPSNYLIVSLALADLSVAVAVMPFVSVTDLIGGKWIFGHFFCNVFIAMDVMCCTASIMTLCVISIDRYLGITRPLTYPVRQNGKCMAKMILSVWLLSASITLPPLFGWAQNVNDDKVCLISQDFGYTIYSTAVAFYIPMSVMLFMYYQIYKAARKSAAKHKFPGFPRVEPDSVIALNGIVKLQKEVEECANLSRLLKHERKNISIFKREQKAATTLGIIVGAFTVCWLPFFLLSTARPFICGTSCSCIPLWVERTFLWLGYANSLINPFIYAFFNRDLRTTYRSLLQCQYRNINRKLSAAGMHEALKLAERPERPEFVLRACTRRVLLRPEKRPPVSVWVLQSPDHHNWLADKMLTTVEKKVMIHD
# Chain of human Adrenergic, Alpha 2c Receptor (Adra2C), ADRA2C (gene 152) (P18825 whole entry, looked up): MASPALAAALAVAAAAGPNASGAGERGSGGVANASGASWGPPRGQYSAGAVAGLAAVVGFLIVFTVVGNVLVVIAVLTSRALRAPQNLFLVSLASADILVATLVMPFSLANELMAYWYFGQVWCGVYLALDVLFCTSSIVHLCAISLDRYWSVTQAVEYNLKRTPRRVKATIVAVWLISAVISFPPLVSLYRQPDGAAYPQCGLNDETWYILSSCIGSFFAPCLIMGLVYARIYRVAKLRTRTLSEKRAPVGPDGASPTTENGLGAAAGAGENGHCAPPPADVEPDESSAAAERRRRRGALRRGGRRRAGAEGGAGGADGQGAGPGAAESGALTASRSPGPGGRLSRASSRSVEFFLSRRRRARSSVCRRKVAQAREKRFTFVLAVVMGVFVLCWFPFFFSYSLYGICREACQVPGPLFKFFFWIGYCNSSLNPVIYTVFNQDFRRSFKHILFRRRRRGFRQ
# Chain of human Adrenergic, Beta 1 Receptor (Adrb1), ADRB1 (gene 153) (P08588 whole entry, looked up): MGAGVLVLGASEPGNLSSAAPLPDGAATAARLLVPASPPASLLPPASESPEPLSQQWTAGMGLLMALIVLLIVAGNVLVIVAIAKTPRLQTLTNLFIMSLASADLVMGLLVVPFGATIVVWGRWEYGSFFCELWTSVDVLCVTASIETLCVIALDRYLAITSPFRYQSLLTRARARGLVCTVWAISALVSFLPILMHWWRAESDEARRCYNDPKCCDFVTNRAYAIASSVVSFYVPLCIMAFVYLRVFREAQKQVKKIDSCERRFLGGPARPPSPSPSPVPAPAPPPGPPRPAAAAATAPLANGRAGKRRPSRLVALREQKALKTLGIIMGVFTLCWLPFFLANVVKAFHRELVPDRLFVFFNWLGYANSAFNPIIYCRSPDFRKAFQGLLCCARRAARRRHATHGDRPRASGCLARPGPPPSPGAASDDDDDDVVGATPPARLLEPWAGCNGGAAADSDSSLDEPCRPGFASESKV
# Chain of human Dopamine Receptor D2 (DRD2), DRD2 (gene 1813) (P14416 whole entry, looked up): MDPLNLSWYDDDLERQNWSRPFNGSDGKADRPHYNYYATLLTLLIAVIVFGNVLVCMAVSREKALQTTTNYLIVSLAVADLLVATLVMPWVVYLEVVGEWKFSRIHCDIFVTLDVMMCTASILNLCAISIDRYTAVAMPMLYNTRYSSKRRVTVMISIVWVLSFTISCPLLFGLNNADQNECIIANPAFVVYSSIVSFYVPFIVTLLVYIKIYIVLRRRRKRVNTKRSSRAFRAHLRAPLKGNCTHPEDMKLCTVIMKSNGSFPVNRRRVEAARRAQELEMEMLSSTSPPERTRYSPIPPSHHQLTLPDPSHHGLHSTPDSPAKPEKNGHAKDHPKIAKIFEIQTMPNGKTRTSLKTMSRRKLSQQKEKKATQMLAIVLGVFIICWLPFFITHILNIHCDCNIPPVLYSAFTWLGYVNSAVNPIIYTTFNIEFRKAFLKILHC
# Chain of Type-1 angiotensin II receptor (Homo sapiens) (P30556 whole entry, looked up): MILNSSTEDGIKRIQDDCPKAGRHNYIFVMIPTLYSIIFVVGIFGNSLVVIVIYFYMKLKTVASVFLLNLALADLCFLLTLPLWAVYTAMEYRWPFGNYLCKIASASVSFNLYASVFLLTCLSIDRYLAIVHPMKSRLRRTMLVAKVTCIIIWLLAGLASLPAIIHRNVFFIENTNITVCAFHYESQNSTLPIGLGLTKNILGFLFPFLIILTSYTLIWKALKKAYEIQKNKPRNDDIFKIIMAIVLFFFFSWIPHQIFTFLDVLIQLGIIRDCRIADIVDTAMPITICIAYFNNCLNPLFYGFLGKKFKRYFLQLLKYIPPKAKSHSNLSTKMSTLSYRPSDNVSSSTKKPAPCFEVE
# Chain of human Endothelin Receptor Type A (ETA), EDNRA (gene 1909) (P25101 whole entry, looked up): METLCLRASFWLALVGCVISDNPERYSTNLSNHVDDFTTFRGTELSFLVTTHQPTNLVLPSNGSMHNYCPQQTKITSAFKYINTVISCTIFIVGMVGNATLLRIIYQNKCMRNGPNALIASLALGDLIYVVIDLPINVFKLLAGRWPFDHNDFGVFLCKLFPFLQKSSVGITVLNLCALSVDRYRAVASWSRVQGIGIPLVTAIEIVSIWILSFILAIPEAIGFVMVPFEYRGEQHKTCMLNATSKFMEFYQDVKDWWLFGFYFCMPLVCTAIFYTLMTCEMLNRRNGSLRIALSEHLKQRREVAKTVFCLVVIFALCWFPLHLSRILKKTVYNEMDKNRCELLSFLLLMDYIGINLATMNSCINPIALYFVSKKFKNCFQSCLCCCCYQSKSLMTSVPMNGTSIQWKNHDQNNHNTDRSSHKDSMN
smiles,measurement,setting,value
O=C(O)C(F)(F)C(F)(F)C(F)(F)C(F)(F)C(F)(F)C(F)(F)C(F)(F)C(F)(F)F,AC50,[1],10.6 µM (active)
same,AC50,[2],25 µM (active)
Oc1c(Cl)c(Cl)c(Cl)c(Cl)c1Cl,AC50,[1],13.1 µM (active)
CCCCCCCCCC[N+](C)(C)CCCCCCCCCC,AC50,[3],5.73 µM (active)
same,AC50,[4],5.34 µM (active)
same,AC50,[2],3.53 µM (active)
same,AC50,[5],17.5 µM (active)
same,AC50,[6],7.1 µM (active)
same,AC50,[7],25 µM (active)
same,AC50,[8],6.49 µM (active)
same,AC50,[9],5.51 µM (active)
CC(C)(c1ccccc1)c1ccc(O)cc1,AC50,[2],9.37 µM (active)
same,outcome,[9],inactive
C[C@]12CCC(=O)C=C1CC[C@@H]1[C@@H]2CC[C@]2(C)C(=O)CC[C@@H]12,outcome,[3],inactive
Cc1cc(-c2ccc(N)c(C)c2)ccc1N,outcome,[9],inactive
Oc1ccc(C(c2ccc(O)cc2)(C(F)(F)F)C(F)(F)F)cc1,AC50,[3],5.73 µM (active)
same,AC50,[1],25 µM (active)
same,AC50,[4],19.3 µM (active)
same,AC50,[2],10.7 µM (active)
same,AC50,[5],25 µM (active)
same,outcome,[6],inactive
same,outcome,[10],inactive
same,AC50,[7],14.1 µM (active)
same,AC50,[9],9.39 µM (active)
CCC(C)(c1ccc(O)cc1)c1ccc(O)cc1,AC50,[3],15.9 µM (active)
CCCCCCCCOC(=O)c1ccccc1C(=O)OCCCCCCCC,outcome,[4],inactive
COc1ccc(O)c(C(C)(C)C)c1,outcome,[3],inactive
same,outcome,[7],inactive
same,AC50,[9],25 µM (active)
CCNc1nc(NC(C)C)nc(SC)n1,AC50,[1],10 µM (active)
Cc1cc2c3c(c1)C(c1ccccc1)=N[C@@H](NC(=O)c1ccncc1)C(=O)N3CC2,AC50,[3],25 µM (active)
CN(C)c1nc(=O)n(C2CCCCC2)c(=O)n1C,outcome,[5],inactive
O=C(O)C(F)(F)C(F)(F)C(F)(F)C(F)(F)C(F)(F)C(F)(F)C(F)(F)C(F)(F)C(F)(F)F,AC50,[3],16.4 µM (active)
same,AC50,[1],7.6 µM (active)
same,AC50,[4],21.3 µM (active)
same,AC50,[2],10.9 µM (active)
same,AC50,[7],25 µM (active)
CCCN(CCC)N=O,outcome,[4],inactive
c1cc2ccc3cccc4ccc(c1)c2c34,outcome,[6],inactive
